This is one part of a sample in which hits are shown more often than they occur.
Pf Dd2 growth: Plasmodium falciparum Dd2 growth inhibition. actives 4.3% (n = 120,000). P. falciparum Dd2 growth, SYBR Green, 72 h. Potency, µM (top dose mostly 28.9 µM), actives largely listed as inhibitors; active means well fitted inhibition curve with a large enough effect; further: nearly all actives have a fitted effect of over 65% in size
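Readout: SYBR Green fluorescence, 485 nm excitation, 535 nm emission, after ~16 h lysis at 37C. Before that, Dd2-infected red cells (2.5% hematocrit) grew 72 h with compound, 29 uM top final concentration.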
Hits are given with their value; 0 = inactive; [ ] = remark or other dose.

SMILES	Pf Dd2 growth
Cc1ccc(C)c(NC(=O)CSc2nc(-c3ccccc3)c(C#N)c(=O)[nH]2)c1	0
O=C(Cc1ccccc1Cl)N1CCC(c2n[nH]c(=O)n2-c2ccccc2)CC1	0
CCCc1nn(-c2cccc(C)c2)c(=O)n1CC(=O)NCC1(O)CCCCC1	0
O=C(N[C@@H]1CCC[C@@H]1C(=O)NCc1ccc(OC(F)(F)F)cc1)c1ccncc1	0
COc1ccc(CNC(=O)CSc2ncc3c(n2)-c2ccc(Cl)cc2N(Cc2ccc(F)cc2)S3(=O)=O)cc1OC	11µM
CC(C)(C)C(=O)Nc1nc2c(s1)C[C@@H]1[C@](C)(CO)[C@H](O)CC[C@@]1(C)[C@@H]2CC(=O)O	0
COCCn1cc(CN(C)Cc2ccccc2)ccc1=O	0
COc1ccccc1CCC(=O)N1C[C@H](c2nc(-c3cccnc3)no2)[C@@H](C)C1	0
COCCNC(=O)C[C@@H]1C[C@@H](C(C)C)[C@H](CNC(=O)CCC(=O)O)C=C1C	0
CN(CC1CCOCC1)C(=O)Nc1ccccc1Cl	0
CC(C)(C)OC(=O)N1CCC(c2c(C(=O)N3CCN(Cc4ccccc4)CC3)cnn2-c2ccc(Cl)cc2)CC1	11.2µM
CN(CC1Cc2ccccc2CN1C)C(=O)c1cnc2nc[nH]n2c1=O (centres undefined)	0
CCN1c2cc(C(=O)N3CCN(c4ccccc4F)CC3)ccc2C(=O)N2CCCCC21 (centres undefined)	0
CCC(CC)C(=O)NC[C@H]1O[C@@H](CC(=O)N2CCN(c3ccccn3)CC2)[C@H](O)[C@@H]1O	0
COc1ncccc1-c1nccn2c(C3CN(Cc4c[nH]c5ccccc45)C3)ncc12	3.5µM
Cc1cc2[nH]c(=O)c(=O)[nH]c2cc1S(=O)(=O)N1CCN(c2ccccc2F)CC1	0
Cn1nc(C2CCN(C(=O)c3ccc4ccccc4n3)CC2)c2c1CCOC2	0[5.79 µM]
Cc1nnsc1C(=O)N[C@H]1CCN2C(=O)N(c3ccc(C(C)C)cc3)C(=O)[C@@H]2C1	0
COc1ccc(-c2cc(C[C@H]3CNCC[C@H]3CC(=O)N3CCN(c4ccccc4)CC3)no2)cc1	0
CCCOC(=O)N1CCCC(C(=O)Nc2ccccc2-c2ccc(OC)cc2)C1 (centres undefined)	0
CCOC(=O)c1[nH]c(C)c(CCC(=O)NCc2ccccc2)c1C	0
CC(C)c1ccc([S+](=O)([O-])c2nnn3c2nc(N2CCC(F)CC2)c2ccccc23)cc1	0
COc1ccc(C(=O)N2CCC(CO)(CN3CCCC3)CC2)cc1C	0
O=C(Nc1ccccc1F)N1CC(Oc2cccc(-c3nc(-c4ccccc4)no3)c2)C1	0[5.79 µM]
COCCNC(=O)c1c(C)noc1-c1cc(OC)c(OC)c(OC)c1	0
SMILES	Pf Dd2 growth
Cc1cccn2c(=O)c(/C=C(\C#N)c3nc4ccccc4s3)c(Oc3ccc(F)cc3)nc12	3.2µM
CCOc1ccc(NC(=O)CC2Nc3cccc4cccc(c34)NC2=O)cc1 (centres undefined)	0
O=C(Cn1c(=O)n(CC2CCC(C(=O)NCCc3ccccc3)CC2)c(=O)c2ccccc21)Nc1ccccc1 (centres undefined)	0
Cc1ncc2c(N3CC4CCC(C3)N4CC(F)(F)F)nc3ccccc3n12	5µM
CCCc1cc(C(=O)N2CCOC(c3ccc(Cl)c(Cl)c3)C2)ccn1 (centres undefined)	0
COc1ccc(C(=O)NCC2(COc3cccnc3)C[C@@H](O)[C@@H](O)C2)cc1 (some centres undefined)	0
COc1ccc(-c2cn3c(n2)sc2cc(C(=O)NCCCN4CCCCC4)ccc23)cc1	1.1µM
CC1CCN(S(=O)(=O)c2ccc(C(=O)Nc3sc4c(c3C(N)=O)CC(C)(C)NC4(C)C)cc2)CC1	0
N#Cc1ccc(CN2CCCCC23Cc2ccccc2CNC3=O)cc1 (centres undefined)	0
O=C(c1ccccc1OC1CCN(C2Cc3ccccc3C2)CC1)N1CCCCC1	0
Cc1nc(-c2c3n(c(=O)n(CC(=O)Nc4ccc(Cl)cc4)c2=O)CCCC3)no1	0
O=C(Cc1ccc(N(Cc2ccc(F)cc2)C(=O)c2ccco2)cc1)NCC1CC1	0
Cc1cc(Nc2cccc(C(F)(F)F)c2)nc2ccc(NC(=O)c3cncc(Br)c3)cc12	0.18µM
O=C(NCC1Cn2cccc2CN1Cc1ccccc1)c1ccncc1 (centres undefined)	0
CCCCCC(=O)Nc1nc2c(s1)C[C@@H]1[C@](C)(CO)[C@H](O)CC[C@@]1(C)[C@@H]2CC(=O)N[C@@H](CO)CC(C)C	0
Cc1cnc(C2CCOCC2)n1C1CCCN(C(=O)COc2ccc(F)cc2)C1 (centres undefined)	0
O=C(c1ccc2[nH]ccc2c1)N1CCCN(c2cc(-c3ccc(F)cc3)[nH]n2)CC1	0
CCc1ccc(-n2c(N3CCN(c4cccc(C)c4C)CC3)nc3ccccc3c2=O)cc1	11.2µM
COc1ccc(C(=O)N2CCC(c3noc(-c4ccncc4)n3)C2)cn1 (centres undefined)	0[5.79 µM]
N#Cc1ccc(CN2CCCC3(Cc4ccccc4CNC3=O)C2)cc1 (centres undefined)	0
Cc1ccc2c(n1)N(C)[C@H](CO)CCN(Cc1cn(C)c3ccccc13)C2	11µM
O=C(NC1CCCCC1)C1CN(S(=O)(=O)c2ccc(F)cc2F)CC12CCOCC2 (centres undefined)	0
CCN(CC)C(=O)c1sc2c(c1C)c(=O)n(-c1ccccc1)c(=O)n2Cc1c(C)cc(C)cc1C	10µM
Cc1ccc(C)c(N2CCN(CCCNC(=O)c3cnn(-c4ccccc4Cl)c3C3CCN(C(=O)OC(C)(C)C)CC3)CC2)c1	2.2µM
Cc1nc2c(c(-c3ccc(Cl)cc3)n1)CN([S+](=O)([O-])c1c(C)noc1C)CC2	0
SMILES	Pf Dd2 growth
CC[C@H]1CN(C(=O)NC(C)C)CC[C@H]1CC(=O)NCc1cccc2ccccc12	0
CC(=O)N1CCc2nc(C)nc(-c3ccc(Cl)cc3)c2CC1	0
COCC(=O)N1C[C@@H]2C[C@H]1C(=O)N(Cc1ccc(OC)cc1)c1ccccc1O2	0
COCCNC(=O)NCCc1noc(C)n1	0
COCC1(C(=O)N2CCN(C)C3(CCNC(=O)CC3)C2)CC1 (centres undefined)	0
CC1=C[C@@H](CN2CCC[C@H]2CO)[C@H](C(C)C)C[C@H]1Cc1nnc(-c2ccc(N(C)C)cc2)o1	1.41µM
O=C(Cc1cccs1)Nc1ccc2c(N3CCCCC3)ncnc2c1	5.01µM
CC1(C(=O)Nc2ccc(F)c(Cl)c2)COCc2cnc(Nc3ccccc3)nc21 (centres undefined)	0
O=C1N[C@@H]2CCN(C(=O)C3CCCCC3)[C@@H]2C(=O)N1c1ccc(Oc2ccccc2)cc1	0
COCCN(Cc1ccncc1)C(=O)C1CCN(C(=O)C2CC2)CC1	0
CCCNc1cc(N2CCC(CCC(=O)NCC3CC3)CC2)ncn1	0
c1ccc(-c2nnc3ccc(NC4CC4)nn23)nc1	0
O=C1NC2(CCN(CC3CC3)CC2)COc2ccccc21	0
Cc1cccc(-n2c(SCC(=O)Nc3ccccc3Cl)nc3n[nH]c(C)c3c2=N)c1	0
CCC(C)C(=O)Nc1c(C(=O)OC)n(CC2CCCO2)c2ncc(NC(C)CO)cc12 (centres undefined)	0
Cc1ccc2cc(CCC(=O)NCc3cccs3)c(=O)[nH]c2c1	0
Cc1c(C(=O)OCCOc2ccccc2)[nH]c2c1C(=O)CC(c1ccc(C(C)(C)C)cc1)C2 (centres undefined)	3.98µM
Cc1ccc(Cn2c(CN3CCC(C(=O)NCCc4ccccc4)CC3)cc3ccccc32)cc1	7.9µM
Cc1sc2cc(C(=O)NC(C)C)[nH]c2c1CN1CCCCC1	0
COc1ccc(CN2C(=O)[C@@H]3C[C@@H](CN3Cc3ccc4c(c3)OCO4)Oc3ccccc32)cc1	0
Cc1cccc(-c2ccc3c(c2)C(=O)N2CC[C@H](NC(=O)c4cccnc4)C[C@H]2C(=O)N3)c1C	0
O=C(Nc1ccc([C@H]2OCC(=O)N(Cc3cccnc3)[C@@H]2CO)cc1)c1cc(F)cc(F)c1	0
CN(C(=O)c1ccccc1)C1CCCc2ccccc21 (centres undefined)	0
COCCN1C(=O)c2ccccc2C(C(=O)Nc2cc(Cl)ccc2OC)C12CCCC2 (centres undefined)	0
COc1ccc(C2Cn3nnc(-c4noc(C5CC5)n4)c3CO2)cc1 (centres undefined)	0
Cn1ccn2ncc(C(=O)NC3CC(c4nnc(CO)n4C4CC4)C3)c12 (centres undefined)	0
